# From PubChem
# Rows were chosen to be rich in hits. Some 2.8% of all compounds tested hit in one or more screens of this group.
# SIRT5 inh – inhibitors of human sirtuin-5 desuccinylase; Q9NXA8; inhibition, % at 15 µM; 330,000 tested, 1.1% active; Purified SirT5, succinyl-peptide AMC, trypsin-coupled fluorescence; in the data active = inhibition above about 15%
# Target sequence (Q9NXA8 whole entry, looked up): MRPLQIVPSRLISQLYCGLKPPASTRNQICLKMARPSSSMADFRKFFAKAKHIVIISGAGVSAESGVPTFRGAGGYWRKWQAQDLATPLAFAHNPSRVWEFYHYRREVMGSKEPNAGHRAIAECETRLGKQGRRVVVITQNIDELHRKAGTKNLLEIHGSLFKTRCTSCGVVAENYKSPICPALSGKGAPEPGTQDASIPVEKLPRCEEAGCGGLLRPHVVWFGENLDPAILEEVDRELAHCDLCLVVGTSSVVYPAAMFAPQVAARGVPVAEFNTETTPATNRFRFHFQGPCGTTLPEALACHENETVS
# PvdQ acylase – P. aeruginosa PvdQ acylase inhibition; purified PvdQ acylase, fluorescence plate reader; inhibition, % at 10 µM; 340,000 tested, 0.063% active; AID 488965; in the data active = inhibition above about 30%, passing the limit was not always enough;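 note: 0% = vehicle neutral wells and 100% = reference inhibitor wells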
# FGF22 binding – binders of recombinant human FGF22 by thermal shift; AID 651658; 340,000 tested, 1.5% active; SYPRO orange fluorescence; percent of sucrose octasulfate shift, DMSO zero; activity (Tm shift, normalised), % at 9.99 µM; Q9HCT0;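 active = mean Tm shift, scaled 0 neutral to 100 positive control, at about 1.3% or above, every replicate too, limit read from the data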
# Target sequence (Q9HCT0 whole entry, looked up): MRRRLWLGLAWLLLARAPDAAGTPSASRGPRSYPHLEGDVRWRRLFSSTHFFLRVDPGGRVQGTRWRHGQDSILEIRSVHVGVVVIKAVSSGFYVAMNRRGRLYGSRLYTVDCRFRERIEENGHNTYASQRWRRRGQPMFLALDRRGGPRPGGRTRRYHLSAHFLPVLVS
# dFosB act – enhances mouse delta FosB homodimer DNA binding. P13346. purified delta FosB, TAMRA-CDK5 oligo fluorescence polarization; percent of positive-control signal above neutral wells. activation, % at 25 µM. 340,000 tested, 0.99% active. AID 493131;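 active = mean activation above about 17%, with every replicate also reaching it, limit read from the data, passing the limit was not always enough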
# PglD inh – PglD (C. jejuni) enzyme inhibition | purified PglD enzyme, DTNB colorimetric CoA detection | inhibition, % at 12.5 µM | 360,000 tested, 0.098% active | AID 602405; in the data active = inhibition above about 16%, passing the limit was not always enough
# CDK5 p35 inh – CDK5/p35 (human) kinase inhibition; Recombinant CDK5/p35, ADP-Glo luminescence, 60 min; inhibition, % at 10 µM; 330,000 tested, 0.01% active; AID 488839;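 active = highest replicate inhibition of at least 50% and at least 75% of replicates reaching 50%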;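 note: plate controls were DMSO neutral control for no effect and GW8510 at 10 µM for full effect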
# * = called active by the depositor; x = no result shown; ! = a repeat was not active.
SMILES,SIRT5 inh,PvdQ acylase,FGF22 binding,dFosB act,PglD inh,CDK5 p35 inh
Cc1cccc(C(C#N)c2ccc(Cl)nn2)c1 (stereo not drawn),x,88.8*,0.1,-4.8,x,-1.7
CC(C)(C)C(=O)CSc1ncnc2c1cnn2Cc1ccccc1,15.3*,-4.7,0.1,-2.5,x,-0.1
O=C(O)c1cccc(Nc2nc(C(F)(F)F)nc3ccccc23)c1,1.9,1.5,2.0*,0.7,x,1.2
CNC(=O)c1c(NC(=O)CS(=O)(=O)c2ccccc2)sc(C)c1C,-1.0,-5.6,-0.2,0.3,x,-1.6
C[C@H](CO)N1C[C@H](C)[C@H](CN(C)Cc2cccc(F)c2)Oc2ncc(-c3ccccc3F)cc2C1=O,2.8,x,0.5,x,-0.8,x
O=C(CCn1nnc2ccccc21)N/N=C\Cc1ccccc1,-1.5,-11.4,43.2*,-1.2,x,-1.3
O=C(NCC[C@@H]1CC[C@@H](NC(=O)c2ccccc2F)[C@@H](CO)O1)c1cnccn1,-0.4,x,0.0,x,1.9,x
CO[C@@H]1CC[C@@H]2CCOc3c(C#N)cccc3C(=O)N(C)[C@@H](C)C(=O)N(C)C[C@H]1O2,-3.0,x,0.0,x,5.3,x
CCCCSc1nnc(-c2ccccc2NC(C)=O)c(=O)[nH]1,-2.7,-4.5,43.5*,-3.1,x,-5.2
CCN(CC)C(=O)c1nc[nH]c1C(=O)N1CCC(C)CC1,0.0,-26.5,9.1*,-2.3,2.0,-2.2
O=C1CN(Cc2ccccc2)C[C@H]2[C@@H](c3ccc(-c4ccccc4)cc3)[C@@H](CO)N12,0.3,x,x,x,x,x
Cc1ccc(C(C)C)c(OCC(=O)NN=C2CCCC2)c1,-10.6,-11.9,0.2,-16.1,x,0.2
COc1cc(/C=N/NC(=O)C(=O)NCC2CCCO2)ccc1OCC(=O)N1CCOCC1 (stereo not drawn),0.3,-11.0,44.3*,0.7,x,-1.0
CCCNC(=O)[C@@H]1[C@@H](CO)[C@@H]2Cn3c(ccc(C4=CCCC4)c3=O)[C@H]1N2CCC(F)(F)F,5.7,x,0.0,x,-1.4,x
O=C(C[C@H]1C[C@@H]2c3cc(NC(=O)C4CCC4)ccc3O[C@@H]2[C@@H](CO)O1)NCc1ccc(-c2ccccc2)cc1,23.0*,x,-0.1,x,0.1,x
CCN(CC)C(=O)C1CCCN(c2ccccc2[N+](=O)[O-])C1 (stereo not drawn),-5.8,-13.9,43.0*,6.1,x,-1.5
C[C@H]1CN([C@@H](C)CO)C(=O)c2cc(NS(=O)(=O)c3cn(C)cn3)ccc2O[C@H]1CN(C)Cc1ccc(C(F)(F)F)cc1,7.8,x,0.1,x,-3.1,x
CN1C(=O)c2cc(NC(=O)c3ccc(C(F)(F)F)cc3)ccc2OC[C@@H]2O[C@@H](CC(=O)O)CC[C@@H]21,3.4,x,0.0,x,2.2,x
CCNC(=O)CSc1nnc(CN2CCCCCC2=O)n1-c1ccccn1,-2.3,-5.8,43.2*,4.7,x,1.7
C[C@@H]1CN([C@@H](C)CO)C(=O)Cc2cc(NS(=O)(=O)c3ccc(F)cc3)ccc2O[C@H]1CN(C)C,-3.6,x,0.3,x,10.2,x
O=C(COc1ccccc1)NCC(c1ccco1)N1CCN(c2ccc(F)cc2)CC1 (stereo not drawn),18.5*,6.3,-0.1,-0.8,0.7,0.1
C[C@H]1CN([C@@H](C)CO)C(=O)c2cccc(NS(=O)(=O)c3ccc(Cl)cc3)c2O[C@H]1CN(C)C(=O)Nc1ccc(F)cc1,2.4,x,-0.4,x,-0.8,x
CN(c1ncnc(N)c1[N+](=O)[O-])C1CCCCC1,-0.7,37.9*,0.3,3.0,4.0,3.0
C[C@@H]1CN([C@H](C)CO)C(=O)Cc2cc(NC(=O)Cc3ccccc3)ccc2O[C@@H]1CN(C)Cc1ccncc1,0.6,x,0.3,x,1.4,x
CC(=O)c1ccc(NC(=O)CN2C(=O)/C(=C/C(C)=C/c3ccccc3)SC2=S)cc1,0.4,0.0,0.1,5.9,-0.2,-0.2
SMILES,SIRT5 inh,PvdQ acylase,FGF22 binding,dFosB act,PglD inh,CDK5 p35 inh
O=C(O)CN1CCc2ccccc2C1,-2.5,-6.6,43.1*,0.3,-6.6,2.1
CCC(C)C(=O)Nc1nnc(SCC(=O)Nc2ccccc2F)s1 (stereo not drawn),-1.7,-6.0,43.7*,-3.6,x,0.9
Cc1c(C(=O)OCC(O)=C(C#N)c2nc3ccccc3[nH]2)oc2ccc(Br)cc12,30.5*,4.3,-0.3,-1.4,x,3.3
O=C(Nc1nc2nc(-c3ccccc3)cc(-c3ccccc3)n2n1)c1ccco1,x,10.4,x,67.8*,5.2,0.9
C[C@@H]1CCCCO[C@@H](CN(C)C(=O)Nc2ccc(F)cc2)[C@@H](C)CN([C@H](C)CO)C(=O)c2cc(NS(C)(=O)=O)ccc2O1,0.1,x,-0.3,x,1.0,x
C[C@@H](NC(=O)C[C@@H]1CC[C@@H](NC(=O)Cc2ccccn2)[C@@H](CO)O1)c1ccccc1,2.9,x,0.1,x,-1.7,x
O=C(NNc1ccccc1)c1ccc(Cl)c(Cl)c1,x,-12.0,43.2*,-1.0,x,1.4
COc1ccc(-c2ccc3n(c2=O)C[C@@H]2[C@@H](CO)[C@H](C(=O)N(C)C)[C@H]3N2Cc2ccncc2)cc1,-91.1,x,0.1,x,0.2,x
C[C@@H]1CN([C@@H](C)CO)C(=O)c2cc(C#CC3CCCCC3)cnc2O[C@H]1CN(C)C(=O)Nc1ccccc1,4.5,x,-0.4,x,0.5,x
Cc1cc(C)c(NC(=O)CSc2nc3ncc(Cl)cc3[nH]2)c(C)c1,0.2,-0.5,-0.2,14.8,1.0,-1.4
C[C@H](CO)N1C[C@H](C)[C@H](CN(C)Cc2ccc(-c3ccccc3)cc2)Oc2cc(C#CC(C)(C)O)ccc2S1(=O)=O,19.9*,x,-0.8,x,-1.0,x
O=C(C[C@H]1CC[C@@H]2[C@H](COC[C@@H](O)CN2C(=O)c2ccccn2)O1)N1CCN(c2ccccc2)CC1,3.4,x,0.0,x,-2.5,x
Cc1ccc(S(=O)(=O)N2CCC(=O)N(C(COCc3cccc(Cl)c3)Cc3ccccc3)CC2)cc1 (stereo not drawn),x,-25.5,x,6.2,2.8,-3.5
C[C@H](CO)N1C[C@H](C)[C@H](CN(C)S(=O)(=O)c2cccs2)OCCCC[C@H](C)Oc2ccc(NS(=O)(=O)c3ccc(Cl)cc3)cc2C1=O,4.7,x,1.2*,x,0.2,x
Cc1noc(C)c1NC(=O)Nc1ccc2c(c1)C(=O)N([C@H](C)CO)C[C@H](C)[C@@H](CN(C)C(=O)NC(C)C)OCCCC[C@@H](C)O2,x,x,0.1,x,x,x
Cc1ccc(CNC(=O)CCCn2c(=O)c3ccccc3n(CC(=O)NCc3ccco3)c2=O)cc1,x,-17.2,x,0.3,-0.6,-3.9
COc1ccc(-c2cn(CC[C@@H]3CC[C@@H](NC(=O)NC(C)C)[C@@H](CO)O3)nn2)cc1,-1.0,x,-0.3,x,1.8,x
CCCNC(=O)N[C@@H]1CC[C@H](CC(=O)NC2CCC2)O[C@H]1CO,-2.7,x,x,x,x,x
C[C@@H]1CCCCO[C@@H](CN(C)S(=O)(=O)c2ccccc2)[C@@H](C)CN([C@H](C)CO)C(=O)c2cc(NS(=O)(=O)c3ccc(F)cc3)ccc2O1,-1.9,x,1.3*!,x,-0.3,x
O=C(Nc1ccc(Cl)cc1)c1ccc(OCC2CCCO2)cc1 (stereo not drawn),-1.0,-11.2,0.0,2.4,x,2.1
CCn1c(/C=C/c2ccccc2)nc2ccccc2c1=O,0.3,2.1,43.7*,-12.4,2.5,-2.4
